“And” between values parts separate entries of the source, which are not always exact repeats. Identical values can stand only once. A number with no mark means an inactive call. The source made the active and inactive calls. No stated cut-off is given here; in the data, active means inhibition above about 30%; inactive means the rest.

The assay in a line: growth suppression of yeast trafficking mutant, preliminary HTS, modulators of trafficking downstream of Golgi apparatus project, 1536-format plate, OD 615 nm (AID 637). Conditions: yeast transport mutant growth, absorbance 615 nm, 18 h; stronger effect = higher value.
With `O=C1CCCN1CCCNc1ncnc2c1[nH]c1ccc(Cl)cc12`, the inhibition (usually the relative decrease from the control value, in per cent) was -0.48%. For `C=CCNS(=O)(=O)c1ccc2nsnc2c1` the value was -2.1%. Take `O=C(O)c1oc2ccccc2c1-n1cccc1`: the inhibition was 0.16%.

For the compound `COCCn1c(SCc2csc(-c3ccccc3)n2)nc2ccccc21`, the inhibition was -8.03%. Under `Nc1nc2ccccc2n1C(=O)CCc1ccccc1` stands -2.67%; under `Cc1cccc2cc(CN(CCN3CCCC3)C(=O)NC3CCCCC3)c(=O)[nH]c12`, -0.16%; under `Cc1ccc(-c2noc(CCC(=O)NCCc3ccccc3Cl)n2)cc1`, -5.17%. Under `COc1ccc2c(c1OC)C(=O)OC2C1c2c(cc3c(c2OC)OCO3)CCN1C` (stereo not given) stands 4.92% and 5.33%.

As for `CCOC(=O)CNC(=O)Nc1nnc(-c2ccc(OCC)cc2)o1`, the inhibition is -3.02%. For `C/C(N)=C(/C#N)C(=O)COC(=O)CCSc1ccccc1` the value was 4.59%. For `CCOC(=O)C1=C(C)NC(C)=C(C(=O)OCC)C1C(=O)OC1CCOC1=O` (stereo not given) the value was 0.95%.

On to `CCC1(NC(C)=O)CC2CC1CC2NC(C)=O` (stereo not given), for which the inhibition is -5.74%. Under `CC(C)COc1nc2ccccc2nc1C(C#N)C(=O)NC1CCCCC1` (stereo not given) stands 31% (active); under `CCc1cc(C(=O)OC)c(NC(=O)CCC(=O)O)s1`, 0%.

Consider `Cc1cccc2cc(CN(CCCO)C(=O)Nc3ccc(Cl)cc3)c(=O)[nH]c12`, for which the inhibition was -1.43%. For `O=C(CCN1CCN(C(=O)c2ccco2)CC1)Nc1ccc(F)cc1` the value was 2.95%; for `CCC(=NC(C)c1ccccc1)c1c(O)n(C)c(=O)n(C)c1=O` (stereo not given), 6.39%.

As for `O=C(O)CCCCCNc1nc(=S)[nH]c2ccccc12`, the inhibition is -1.59%. On to `CCOC(=O)N1CCN(C(=O)c2ccc3nc4cc(Cl)ccc4c(=O)n3c2)CC1`, for which the inhibition is 2.1%. Under `COc1ccc(OC)c(C(=O)CSc2nnc(-c3ccc(OC)c(OC)c3)o2)c1` stands -8.85%. Under `C[C@H](NC(=O)NCc1cccs1)C(=O)O` stands -4.43%; under `CC1CCN(CC(O)COC2CCC(C(C)(C)C)CC2)CC1` (stereo not given), 84.4% (active). Under `Cc1cccc(N2CCN(C(=O)Cn3ccc4ccccc4c3=O)CC2)c1C` stands -2.91%. For the compound `Cc1cc(NC(=O)CCC(=O)N(c2cccnc2)C(C(=O)NC2CCCC2)c2ccccc2F)no1` (stereo not given), the inhibition is -2.46%. Consider `Cc1ccc(NC(=O)CCC(=O)O)cc1F`, for which the inhibition was -2.7%. For `CC1C=CC(C)C(C(=O)O)C1C(=O)O` (stereo not given) the value was -5.67%. In the case of `Cc1ccc(-c2nnn(CC(=O)N(CC3CCCO3)C(C(=O)NC(C)(C)C)c3ccc(F)cc3)n2)o1` (stereo not given), the inhibition is -4.03%.

On to `CN(C)C(=O)c1ccc(COc2ccccc2Br)o1`, for which the inhibition was 0.48%. Under `CCOC(=O)C1C2C=CC3(CN(c4cccc(Cl)c4)C(=O)C13)O2` (stereo not given) stands 0.17%; under `O=C(NCCC1=CCCCC1)C1CCN(C(=O)Nc2ccccc2)CC1`, -2.33%; under `CCOC(=O)C1CCN(c2c(N(C)Cc3ccco3)c(=O)c2=O)CC1`, -5.5%. For `CCN(CC)CCn1c2ccccc2c2nc(C)sc21` the value was -2.54%; for `COc1cc(C(=O)OCC(=O)N(C)Cc2ccccc2)cc(OC)c1OC`, 0.79%; for `COc1ccc(C)cc1NC(=O)COCC(=O)O`, -3.49%.

In the case of `Cc1c(C(=O)O)sc2ncn(C)c(=O)c12`, the inhibition was -4%. As for `O=C(COC(=O)C1=COCCO1)Nc1ccccc1Oc1ccccc1`, the inhibition was -1.64%. On to `O=C(Nc1cccc2ccccc12)c1cnccn1`, for which the inhibition is -1.59%. In the case of `CCOC(=O)c1cccnc1SCC(=O)NC(C)CC` (stereo not given), the inhibition is -3.61%. For `CCOc1nc2ccccc2nc1NS(=O)(=O)c1ccccc1`, the inhibition was 3.82%. For `Cc1cc(N2C(=O)C3C4C=CC(C4)C3C2=O)ccc1Br` (stereo not given) the value was -5.4%.

The values above are taken from PubChem BioAssay.
